Experimental data from PubChem BioAssay (NCI).
This is part of a sample that, as a whole, favours compounds with a hit. Of some 83,000 tested, about 20% had one in any assay.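 96-well plates, one dose, 48 hours. Percent growth reported; active if below 10.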 Values without a mark were called inactive. Activity calls are given as the source filed them.

system: HCT-116 colon; assay: NCI-60 one-dose screen, 48 h (100 = growth as untreated, 0 = no growth, -100 = all killed); conditions: 10 µM unless noted

Point of comparison: `O=C1C=CC(=O)N1c1cccc(Cl)c1`, growth 89.7%. Against it:
- N#CC1=C(N)Oc2c(ccc3ccccc23)C1c1ccccc1Cl (configuration not stated) — lower, 11.9%
- O=C(CSc1nc2ccccc2[nH]1)NCc1ccccc1 — higher, 107%
- N#Cc1c(-c2ccccc2)nc2c(c(-c3ccccc3)nn2-c2ccccc2)c1-c1ccc(O)cc1 — lower, 34.8%
- COc1cc(CC(=O)n2ncc3ccc(N)cc32)cc(OC)c1OC — higher, 97.3%
- Cc1cc2c(c(C)c1Cl)C(=O)/C(=C/c1ccc(O)c(O)c1)O2 — higher, 112%
- COC(=O)C(CC=O)C(=O)C(=O)Nc1cccc(C(F)(F)F)c1 (configuration not stated) — higher, 90.1%
- CN(CCN(C)c1ccc(C(=N)N)cc1)c1ccc(C(=N)N)cc1 — higher, 104%
- N#CC(C(=O)/C(=N/NC(=O)c1ccccc1O)C(C#N)c1ccccc1)c1ccccc1 (configuration not stated) — lower, 14.7%
- O=[N+]([O-])c1ccc(N=Nc2cc(S(=O)(=O)O)c3cccc(S(=O)(=O)O)c3c2O)cc1 — higher, 97.7%
- C=CCn1c(-c2ccc(-c3nc4ccc(C)cc4[nH]3)cc2)n[nH]c1=S — higher, 106%
- O=C1Nc2ccccc2/C1=C\c1c(-c2ccccc2)nc2ccccn12 — lower, 20.6%
- COc1cc(/C=C\c2cc(OC)c(OC)c(OC)c2)cc(N)c1OC — lower, 79.1%

In the case of `COc1ccc(-c2nc(S(=O)(=O)c3ccccc3)c(S(=O)CC(=O)N3CCC(C)CC3)o2)cc1` (configuration not stated), the growth was -55.9% (active).
For `COc1cc(C2C3=C(COC3=O)N(CCO)c3cc4c(cc32)OCO4)cc(OC)c1OC` (configuration not stated), the growth was 4.34% (active).
`CC(=O)[C@H]1CCC/C=C/[C@@H]2C[C@H](O)C[C@H]2[C@H](O)/C=C/C(=O)O1` was tested, and the growth was -45.1% (active).
With `O=C1/C=C/[C@@H](O)[C@@H]2C[C@@H](O)C[C@H]2/C=C/CCC[C@H](CCc2cccc3ccccc23)O1` the growth was -63.9% (active).
In the case of `CC(C)(C)[Si](C)(C)OC1[C@@H](O[Si](C)(C)C(C)(C)C)[C@@H](CNC(=O)NC(=O)CCl)O[C@H]1n1cnc2c(NC(=O)Nc3ccccc3)ncnc21` (some centres not stated), the growth was -99% (active).
`O=C1/C=C/[C@@H](O)[C@@H]2C[C@@H](O)C[C@H]2/C=C/CCC[C@H](CCc2ccc3ncccc3c2)O1` was tested, and the growth was -53.6% (active).
For `C#Cc1cccc(NC(=O)Nc2cccc(NC(=O)CCl)c2)c1`, the growth was 2.24% [8.25 µM] (active).

system: HCC-2998 colon; assay: as above; conditions: 10 µM unless noted

Point of comparison: `COc1cc(/C=C\c2cc(OC)c(OC)c(OC)c2)cc(N)c1OC`, growth 73.1%. Against it:
- O=C(/C=C/c1c(-c2ccc(Cl)cc2)nn(-c2ccccc2)c1C(F)(F)F)c1ccc(Cl)cc1 — higher, 103%
- Cc1c(C)c([N+](=O)[O-])c(C)c([N+](=O)[O-])c1C — higher, 112%
- CC(c1ccccc1)C(C(=O)c1ccccc1)c1ccccc1 (configuration not stated) — higher, 93.4%
- COc1cc(NC(=O)CSc2nc3ccc(C)cc3c(=O)n2Cc2ccccc2)cc(OC)c1OC — higher, 76%
- CSc1nc2sc3cccc(Cl)c3n2c(=N)c1C#N — higher, 106%
- CCN(c1ccccc1)S(=O)(=O)c1cc([N+](=O)[O-])ccc1Cl — higher, 110%
- COC1=CC(=O)c2ccccc2C1=O — higher, 107%
- Cc1nc2ccc(Cl)cn2c1-c1nnc(SCc2ccc([N+](=O)[O-])cc2)o1 — higher, 83.5%
- COc1ccc(/C=C/C(=O)Nc2cc(/C=C\c3cc(OC)c(OC)c(OC)c3)cc(OC)c2OC)cc1OC — lower, 55.6%
- N#C/C(=C\c1cccc(C#N)c1)c1ccccc1 — higher, 93.1%
- C[C@H]1[C@H]2[C@H]3CC[C@@H]4[C@@]5(C)CC[C@H](O)C(C)(C)[C@@H]5CC[C@@]4(C)[C@]3(C)CC[C@]23CO[C@]1(C)[C@@H](C(=O)/C=C\c1ccco1)C3 — higher, 104%
- COc1cc2cc(Oc3cccc(NC(=O)Nc4cc(C(F)(F)F)cc(C(F)(F)F)c4)c3)c(C)nc2cc1OC — lower, 21.3%
- Cc1ncc(C(=O)Nc2ccc(CN3CCN(C)CC3)c(C(F)(F)F)c2)cc1C#Cc1cnc(N)cc1C#N — lower, 54.5%
- Cc1ccc(-n2nc3c(c(C#N)c2=O)CC(c2ccccc2[N+](=O)[O-])C([N+](=O)[O-])=C3O)cc1 (configuration not stated) — higher, 116%
- N#CC1=C(N)Oc2c(ccc3ccccc23)C1c1ccccc1Cl (configuration not stated) — lower, 17.7%
- O=C(CSc1nc2ccccc2[nH]1)NCc1ccccc1 — higher, 102%
- COc1ccc(-c2nc(S(=O)(=O)c3ccccc3)c(S(=O)CC(=O)N3CCC(C)CC3)o2)cc1 (configuration not stated) — higher, 90.6%
- N#Cc1c(-c2ccccc2)nc2c(c(-c3ccccc3)nn2-c2ccccc2)c1-c1ccc(O)cc1 — lower, 72%
- COc1cc(CC(=O)n2ncc3ccc(N)cc32)cc(OC)c1OC — higher, 105%
- Cc1cc2c(c(C)c1Cl)C(=O)/C(=C/c1ccc(O)c(O)c1)O2 — higher, 112%
- O=C1C=CC(=O)N1c1cccc(Cl)c1 — higher, 104%
- COC(=O)C(CC=O)C(=O)C(=O)Nc1cccc(C(F)(F)F)c1 (configuration not stated) — higher, 97%
- CN(CCN(C)c1ccc(C(=N)N)cc1)c1ccc(C(=N)N)cc1 — higher, 97%
- O=C1/C=C/[C@@H](O)[C@@H]2C[C@@H](O)C[C@H]2/C=C/CCC[C@H](CCc2ccc3ncccc3c2)O1 — lower, 12.9%
- CCNc1nc2ccc(Nc3ccnc4cc(Cl)ccc34)cc2[nH]1 — higher, 84.1%
- N#CC(C(=O)/C(=N/NC(=O)c1ccccc1O)C(C#N)c1ccccc1)c1ccccc1 (configuration not stated) — higher, 85.9%
- O=[N+]([O-])c1ccc(N=Nc2cc(S(=O)(=O)O)c3cccc(S(=O)(=O)O)c3c2O)cc1 — higher, 112%
- C=CCn1c(-c2ccc(-c3nc4ccc(C)cc4[nH]3)cc2)n[nH]c1=S — higher, 108%
- O=C1Nc2ccccc2/C1=C\c1c(-c2ccccc2)nc2ccccn12 — higher, 107%

In the case of `COC(=O)c1ccc2c(c1)[n+](=O)c(C(C)=O)c(C(F)(F)F)n2[O-]`, the growth was -86.9% (active).
With `COc1cc(/C=C/C(=O)c2nc3cc(F)ccc3nc2C)cc(OC)c1OC` the growth was -4.35% (active).
In the case of `COc1cc(C2C3=C(COC3=O)N(CCO)c3cc4c(cc32)OCO4)cc(OC)c1OC` (configuration not stated), the growth was -13% (active).
`CC(=O)[C@H]1CCC/C=C/[C@@H]2C[C@H](O)C[C@H]2[C@H](O)/C=C/C(=O)O1` was tested, and the growth was -23.3% (active).
For `O=C1/C=C/[C@@H](O)[C@@H]2C[C@@H](O)C[C@H]2/C=C/CCC[C@H](CCc2cccc3ccccc23)O1`, the growth was 3.84% (active).

Point of comparison: `C#Cc1cccc(NC(=O)c2cccc(NC(=O)CCl)c2)c1`, growth 74.3% [8.25 µM]. Against it:
- C#Cc1cccc(NC(=O)Nc2cccc(NC(=O)CCl)c2)c1 — higher, 93.6% [8.25 µM]
